About 14,000 (4.5%) of roughly 310,000 compounds showed an effect of 50% or more. The effect is printed as a negative number. The sample as a whole holds a higher share of strong results than the screen did.
Molecular target: human ether-à-go-go-related gene (hERG) potassium channel (human, UniProt Q12809)
Test: primary screen, population patch clamp on CHO cells stably expressing hERG; higher = less effect of the substance
Method: Briefly, Chinese hamster ovary (CHO) cells stably expressing the hERG channel were dislodged from tissue culture flasks and dispensed into PPC plates. […] During the recording, background leak currents were estimated by a 100 ms step to -80 mV from an initial holding potential of -70 mV and subtracted from the subsequent current measurement. The campaign was conducted in two phases using slight differences in recording protocol. In the first phase, the initial voltage pulse used a 100 ms step to -30 mV from a holding potential of -70 mV, a 2 s conditioning step to +25 mV, and a 2 s test step to -30 mV. During the second phase of the screen, the potential during the conditioning step was raised to +45 mV. In both phases of the campaign, a secondary voltage pulse was applied using the same parameters as the second phase initial pulse. The initial and secondary pulses were applied in the absence of compound, and upon application of 1 μM and 10 μM test concentrations. […]
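Further: peak tail current of the secondary pulse compared with the same well before compound.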

human ether-à-go-go-related gene (hERG) potassium channel, sequence (Q12809 whole entry, looked up): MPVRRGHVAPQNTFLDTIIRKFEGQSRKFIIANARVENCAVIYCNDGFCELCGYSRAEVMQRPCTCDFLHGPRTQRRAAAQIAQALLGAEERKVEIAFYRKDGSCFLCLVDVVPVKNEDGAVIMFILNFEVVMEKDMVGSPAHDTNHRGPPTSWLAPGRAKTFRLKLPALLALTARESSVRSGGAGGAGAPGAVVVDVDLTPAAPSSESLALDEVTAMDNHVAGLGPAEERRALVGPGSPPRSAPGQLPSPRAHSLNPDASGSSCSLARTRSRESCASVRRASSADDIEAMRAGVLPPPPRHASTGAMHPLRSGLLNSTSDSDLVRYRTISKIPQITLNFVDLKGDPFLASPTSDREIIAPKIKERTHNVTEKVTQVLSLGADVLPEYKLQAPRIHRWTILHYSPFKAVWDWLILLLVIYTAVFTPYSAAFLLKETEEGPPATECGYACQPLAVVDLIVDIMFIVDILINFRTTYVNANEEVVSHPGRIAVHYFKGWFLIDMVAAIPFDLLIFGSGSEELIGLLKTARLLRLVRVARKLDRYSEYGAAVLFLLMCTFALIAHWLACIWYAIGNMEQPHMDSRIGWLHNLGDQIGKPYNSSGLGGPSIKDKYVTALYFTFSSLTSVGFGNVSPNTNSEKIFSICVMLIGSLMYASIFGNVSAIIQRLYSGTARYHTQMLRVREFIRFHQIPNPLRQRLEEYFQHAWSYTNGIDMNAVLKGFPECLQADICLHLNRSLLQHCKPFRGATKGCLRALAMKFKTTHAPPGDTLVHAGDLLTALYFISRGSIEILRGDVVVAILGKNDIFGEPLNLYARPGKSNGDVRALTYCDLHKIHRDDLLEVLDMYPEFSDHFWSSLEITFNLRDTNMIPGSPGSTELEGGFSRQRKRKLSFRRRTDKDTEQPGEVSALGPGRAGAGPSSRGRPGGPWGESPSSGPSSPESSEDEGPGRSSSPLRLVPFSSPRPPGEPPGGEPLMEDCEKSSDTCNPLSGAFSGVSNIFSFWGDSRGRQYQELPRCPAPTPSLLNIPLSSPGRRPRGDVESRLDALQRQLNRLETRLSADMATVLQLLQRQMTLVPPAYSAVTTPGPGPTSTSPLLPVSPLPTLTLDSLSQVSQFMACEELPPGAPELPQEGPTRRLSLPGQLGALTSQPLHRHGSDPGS

| SMILES | hERG current change (%, negative = inhibition) at 10uM [%] |
| --- | --- |
| Cc1ccccc1NN1C(=O)C=CC1=O | -8.26 |
| CCc1nc(N2CCN(C(=O)c3ccccc3)CC2)c(C#N)c2c1COC(C)(C)C2 | -46.5 |
| Cc1ccc(-n2c(SCC(=O)NCC3CCCO3)nnc2-c2ccoc2C)cc1 (stereo not drawn) | -55.6 |
| Cc1cc(NC(=O)C2CCCN(S(=O)(=O)c3c(C)noc3C)C2)no1 (stereo not drawn) | -0.534 |
| O=C(O)c1ccccc1C(=O)NC1CCN(c2nccc(C(F)(F)F)n2)CC1 | 9.16 |
| CCOCCOC(=O)C1=C(C)NC(=O)NC1c1cc2c(cc1Br)OCO2 (stereo not drawn) | -30.5 |
| CCC1=NN(C(=O)Cc2ccc(OC)cc2)C(O)(C(F)(F)F)C1 (stereo not drawn) | -6.51 |
| Cc1cc(C)n2cc(CSc3ccc(Br)cc3)nc2n1 | -63.8 |
| COc1cc(/C=N/NC(=O)C(NC(=O)c2ccccc2)c2n[nH]c(=O)c3ccccc23)ccc1OCC(N)=O (stereo not drawn) | 5.88 |
| Cn1cc2cccc([N+](=O)[O-])c2n1 | 2.69 |
| Cc1[nH]n(-c2ccccc2)c(=O)c1N=Nc1cccc(C(=O)O)c1 | 23.1 |
| O=C(NCc1cccnc1)Nc1ccc(Cl)c(Cl)c1 | -0.174 |
| Cn1c(SCC(=O)NCc2ccco2)nnc1-c1cccs1 | 3.45 |
| COc1ccc(CN(CCC(c2ccccc2)c2ccc(OC(C)C)cc2)C(=O)CCl)cc1OC (stereo not drawn) | -1.82 |
| C/C(Cn1nc([N+](=O)[O-])cc1C)=N\NC(=O)COc1ccc(Cl)cc1Cl | -66.3 |
| CCOC(=O)c1sc(NC(=O)CSc2nncn2C)nc1C | 9.68 |
| O=C1CCC(C(=O)N2CCN(c3ccccc3)CC2)CN1CC1CCCCC1 (stereo not drawn) | -27.5 |
| COCc1ccc(C(=O)N2CCCC(C(=O)c3cccc(C(F)(F)F)c3)C2)o1 (stereo not drawn) | -0.276 |
| CCCN(c1ccccc1C(=O)O)S(=O)(=O)c1ccc2c(c1)n(C)c(=O)n2C | 19.8 |

| SMILES | hERG current change (%, negative = inhibition) at 10uM [%] |
| --- | --- |
| COc1cc(CNn2c(C)n[nH]c2=S)cc(Cl)c1OCc1ccc(F)cc1 | 14.4 |
| CC(C)O.COc1cc(/C=N/NC(=O)c2ccc(O)cc2)ccc1Oc1ccc([N+](=O)[O-])cn1 | -32 |
| COc1cccc(CNC(=O)C2CCCN(c3ncnc4c3nc3n4CCCCC3)C2)c1 (stereo not drawn) | -55.6 |
| CN(C)S(=O)(=O)c1ccc(NC(=O)Cn2ccsc2=N)cc1 | 13.7 |
| Cc1ccc2cccc(S(=O)(=O)N3CCN(c4cccc(Cl)c4)CC3)c2n1 | -2.91 |
| COC(=O)C1=C(C)N(Cc2ccccc2)C(=O)N[C@H]1c1ccc(Br)cc1 | -10.9 |
| COc1ccc2c(c1)OC[C@H]1[C@H]2N2C(=O)CN(CC3CCCO3)C(=O)[C@@]2(C)[C@H]1c1ccccc1 (stereo partly drawn) | -1.62 |
| O=C(CCSc1ccccn1)c1ccccc1 | 8.82 |
| COc1ccc(S(=O)(=O)N2CCN(c3nc(-c4cccnc4)nc4ccccc34)CC2)cc1 | -39 |
| CN(Cc1cccc(Cl)c1Cl)CC(O)COc1ccccc1.O=C(O)C(=O)O (stereo not drawn) | -12 |
| Cc1cc(Cl)c(OCCCN(C)C)c(Br)c1.O=C(O)C(=O)O | -40.4 |
| CC1CCCC(NC(=O)COC(=O)c2ccc(N(C)C)cc2)C1C (stereo not drawn) | -1.77 |
| CN(C)C(C)(C)C#CC(O)(c1ccccc1)c1ccccc1 | -26.6 |
| CCC(=O)c1ccc(OCC(O)CN2CC(C)OC(C)C2)cc1.O=C(O)C(=O)O (stereo not drawn) | 14 |
| CCN(CC)S(=O)(=O)c1cc(NC(=O)CCNC(=O)c2ccccc2Cl)ccc1C | -11.5 |
| Cc1ccc2c(c1)N(CC(=O)N1CCCc3ccccc31)C(=O)CO2 | -8.16 |
| COc1ccc(CN2CC(=O)N3[C@H]4c5ccccc5OC[C@@H]4[C@H](c4ccccc4)[C@]3(C)C2=O)cc1 | 15.3 |
| O=C(CNC(=O)c1ccco1)OCc1ccc(Br)cc1 | 2.8 |
| OC(CNCc1ccco1)Cn1c2ccccc2c2ccccc21 (stereo not drawn) | -58.4 |

| SMILES | hERG current change (%, negative = inhibition) at 10uM [%] |
| --- | --- |
| N/C(=N\OC(=O)COc1ccc(Br)cc1)c1cccnc1 | -3.21 |
| CCCCNS(=O)(=O)c1ccc(NC(=O)C2CCCO2)cc1 (stereo not drawn) | -8.88 |
| Cc1cccc(C)c1NC(=O)CN(C)C(=O)c1ccccc1Sc1ccccc1C#N | -4.76 |
| O=C(c1ccco1)N1CCN(Cc2nnc(-c3cccc(Br)c3)o2)CC1 | -62.2 |
| Cc1ccc(C(=O)C(C)OC(=O)Cc2c[nH]c3ccccc23)cc1 (stereo not drawn) | 1.64 |
| CCN1CCN(c2ccc(N3CCN(C(=O)c4ccc(Br)o4)CC3)nn2)CC1 | -71.5 |
| CCOc1cc([C@@H]2C[C@H]3CN(c4ccccc4)C(=O)[C@]34CCCN24)ccc1OC | -10.4 |
| Cc1cccc(C(=O)NC(=S)N2CCN(c3ccc([N+](=O)[O-])cc3)CC2)c1 | -2.77 |
| COc1ccc(Br)c(C(=O)Nc2ccc(F)cc2)c1 | -0.956 |
| C=CCn1c(SCC(=O)Nc2c(C)cccc2C)nnc1-c1cnccn1 | -2.77 |
| Cc1c(C(=O)NCCSCc2cccc(C(F)(F)F)c2)cnn1-c1ccc(F)cc1 | -64.6 |
| O=C(O)c1ccc2c(c1)C(=O)N(c1cccc(S(=O)(=O)Nc3cccc(C(F)(F)F)c3)c1)C2=O | 21.1 |
| CCOC(=O)C1CCN(C(=O)c2ccc(Cl)c(S(=O)(=O)N3CCOCC3)c2)CC1 | -32.4 |
| O=C(CN1CCN(C(=O)c2ccccc2F)CC1)Nc1ccc(Br)cc1 | -64.6 |
| COC(=O)C1CCN(C(=O)c2ccccc2NC(C)=O)CC1 | 16.8 |
| Cc1ccc(NC(=O)c2ccc(-n3cncn3)c([N+](=O)[O-])c2)cc1F | -18.1 |
| CC(=O)N1CC[n+]2c(-c3ccc(Cl)cc3)csc21.[Br-] | -1.19 |
| Cc1ccc(S(=O)(=O)N2CCCCC2)cc1NC(=O)CSc1ccc2c(c1)OCCO2 | -9.32 |
| Cc1ccccc1OCC(O)CN1CCN(c2ccccn2)CC1.Cl (stereo not drawn) | -48.8 |

Source: publication PMC4336329 (PLoS ONE, 2015)
